From PubChem BioAssay (NCATS)
Records with an inconclusive call do not appear. Active and inactive are the calls of the source. The call rests on the fitted dose curve; in most records, active means well fitted curve in the direction sought with a large enough effect; inconclusive means small, poorly fitted or top-dose-only effect, or another doubt; inactive means no such curve, though single readings can be large; an effect the other way counts as inactive or inconclusive.

How the values were obtained:
[1] = Quantitative High-Throughput drug screen in 47 multiple myeloma cell lines against the NCATS MIPE library collection: Karpas417_ECACC cell viability assay (AID 1918961); conditions: Karpas417 myeloma viability, CellTiter-Glo ATP luminescence, 48 h; viability (% of DMSO): at 45.8 µM (top of the series)
How it was run: (§1)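 Approved and investigational drugs from MIPE 4.0 were added by pin tool to 500 cells per well. After 48 hours at 37C, ATP-based CellTiter-Glo luminescence indicated remaining viability.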

[2] = Quantitative High-Throughput drug screen in 47 multiple myeloma cell lines against the NCATS MIPE library collection: KHM11_PLB cell viability assay (AID 1918962); further: nearly all actives have a fitted effect of over 35% in size
How it was run: (§2)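 Viability readout: CellTiter-Glo luminescence following 5 min room-temperature incubation with reagent. Prior exposure: 48 h, 37C, humidified 5% CO2, 500 cells per well.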

[3] = Quantitative High-Throughput drug screen in 47 multiple myeloma cell lines against the NCATS MIPE library collection: JIM3_ECACC cell viability assay (AID 1918963; further: nearly all actives have a fitted effect of over 35% in size)
How it was run: as §2

[4] = Quantitative High-Throughput drug screen in 47 multiple myeloma cell lines against the NCATS MIPE library collection: JJN3_DSMZ cell viability assay (AID 1918966; further: nearly all actives have a fitted effect of over 50% in size)
How it was run: (§3)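 We plated 500 myeloma cells per well, pinned in MIPE 4.0 compounds, and incubated for 48 hours at 37C. ATP was then quantified with CellTiter-Glo, with DMSO and media-only wells defining 100% and 0%.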

[5] = Quantitative High-Throughput drug screen in 47 multiple myeloma cell lines against the NCATS MIPE library collection: KMS12BM_JCRB cell viability assay (AID 1918971); further: nearly all actives have a fitted effect of over 35% in size
How it was run: as §1

[6] = Quantitative High-Throughput drug screen in 47 multiple myeloma cell lines against the NCATS MIPE library collection: KMS12PE_JCRB cell viability assay (AID 1918972); further: nearly all actives have a fitted effect of over 30% in size
How it was run: as §1

[7] = Quantitative High-Throughput drug screen in 47 multiple myeloma cell lines against the NCATS MIPE library collection: KMS21BM_JCRB cell viability assay (AID 1918974); conditions: ATP luminescence, 48 h; viability: at 45.8 µM (top of the series)
How it was run: as §3

[8] = Quantitative High-Throughput drug screen in 47 multiple myeloma cell lines against the NCATS MIPE library collection: MOLP8_DSMZ cell viability assay (AID 1918977); further: nearly all actives have a fitted effect of over 45% in size
How it was run: (§4)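 MIPE 4.0 approved/investigational drugs; 500 cells/well; 48 h 37 °C humidified 5% CO2; CTG luminescence readout; DMSO = 100%, media = 0% viability.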

[9] = Quantitative High-Throughput drug screen in 47 multiple myeloma cell lines against the NCATS MIPE library collection: NCIH929_DSMZ cell viability assay (AID 1918978); further: nearly all actives have a fitted effect of over 35% in size
How it was run: as §4

[10] = Quantitative High-Throughput drug screen in 47 multiple myeloma cell lines against the NCATS MIPE library collection: OCIMY1_PLB cell viability assay (AID 1918979); further: nearly all actives have a fitted effect of over 35% in size
How it was run: as §4

[11] = Quantitative High-Throughput drug screen in 47 multiple myeloma cell lines against the NCATS MIPE library collection: MM1S_ATCC cell viability assay (AID 1918980); further: nearly all actives have a fitted effect of over 45% in size
How it was run: as §4

[12] = Quantitative High-Throughput drug screen in 47 multiple myeloma cell lines against the NCATS MIPE library collection: INA6_PLB cell viability assay (AID 1918965; further: nearly all actives have a fitted effect of over 55% in size)
How it was run: as §1

[13] = Quantitative High-Throughput drug screen in 47 multiple myeloma cell lines against the NCATS MIPE library collection: H1112_PLB cell viability assay (AID 1918967; further: nearly all actives have a fitted effect of over 30% in size)
How it was run: as §3

[14] = Quantitative High-Throughput drug screen in 47 multiple myeloma cell lines against the NCATS MIPE library collection: Karpas25_ECACC cell viability assay (AID 1918968; further: nearly all actives have a fitted effect of over 35% in size)
How it was run: as §3

[15] = Quantitative High-Throughput drug screen in 47 multiple myeloma cell lines against the NCATS MIPE library collection: KMS20_JCRB cell viability assay (AID 1918973); further: nearly all actives have a fitted effect of over 45% in size
How it was run: as §3

[16] = Quantitative High-Throughput drug screen in 47 multiple myeloma cell lines against the NCATS MIPE library collection: KMS26_JCRB cell viability assay (AID 1918975); further: nearly all actives have a fitted effect of over 45% in size
How it was run: as §1

[17] = Quantitative High-Throughput drug screen in 47 multiple myeloma cell lines against the NCATS MIPE library collection: MMM1_PLB cell viability assay (AID 1918976); further: nearly all actives have a fitted effect of over 35% in size
How it was run: as §4

[18] = Quantitative High-Throughput drug screen in 47 multiple myeloma cell lines against the NCATS MIPE library collection: JIM1_ECACC cell viability assay (AID 1918964)
How it was run: as §3

[19] = Quantitative High-Throughput drug screen in 47 multiple myeloma cell lines against the NCATS MIPE library collection: KMS27_JCRB cell viability assay (AID 1918970); conditions: KMS27 myeloma cells, CellTiter-Glo ATP viability, 48 h; viability (% of DMSO): at 45.8 µM (top of the series); further: nearly all actives have a fitted effect of over 30% in size
How it was run: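 ATP-based viability (CellTiter-Glo luminescence) is measured in cells treated 48 h with approved and investigational drugs at 37 °C. Controls are DMSO-only wells for full viability and media-only wells for none.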

Measured: Potency
Potency means the concentration at half of the fitted maximal effect.

OCCn1cc(-c2ccc3c(c2)CCC3=NO)c(-c2ccncc2)n1
inactive: [3] | [4] | [5] | [6] | [10]
active: [1] 8.33 µM | [2] 4.69 µM | [7] 8.33 µM | [8] 0.0662 µM | [9] 20.9 µM | [11] 26.4 µM

CN[C@@H]1CN(c2ccc3c(=O)c(C(=O)O)cn(-c4nccs4)c3n2)C[C@@H]1OC
active: [2] 14.4 µM | [3] 14.4 µM | [12] 1.44 µM | [4] 8.12 µM | [13] 12.9 µM | [14] 5.12 µM | [5] 0.645 µM | [15] 6.45 µM | [16] 18.2 µM | [17] 8.12 µM | [8] 6.45 µM | [9] 1.62 µM | [11] 0.257 µM

NC(=O)c1ncn([C@@H]2O[C@H](CO)[C@@H](O)[C@@H]2O)n1
active: [11] 8.33 µM
inactive: [2] | [3] | [18] | [12] | [13] | [14] | [15] | [7] | [9]

CC(=O)OCC(=O)[C@@]12OC(C)(C)O[C@H]1C[C@H]1[C@@H]3C[C@H](F)C4=CC(=O)C=C[C@]4(C)[C@@]3(F)[C@@H](O)C[C@@]12C
active: [11] 0.0372 µM
inactive: [2] | [3] | [18] | [13] | [19] | [6] | [15] | [16] | [9] | [10]

O=c1[nH]c(=O)n([C@H]2C[C@@H](O)[C@@H](CO)O2)cc1I
inactive: [1] | [18] | [4] | [13] | [5] | [16] | [8] | [9] | [10]
active: [6] 1.48 µM

NC(=O)c1noc([C@H](CCCC2CCCCC2)CC(=O)NO)n1
active: [2] 20.9 µM | [3] 23.5 µM | [18] 5.9 µM | [12] 14.8 µM | [13] 16.6 µM | [14] 14.8 µM | [19] 7.43 µM | [5] 7.43 µM | [6] 5.26 µM | [16] 11.8 µM | [17] 16.6 µM | [9] 14.8 µM | [11] 16.6 µM

Cc1cnc(Nc2cccc(CN3CCOCC3)c2)nc1Nc1cccc(S(=O)(=O)NC(C)(C)C)c1
active: [1] 0.662 µM | [2] 13.2 µM | [3] 2.96 µM | [12] 0.469 µM | [4] 5.9 µM | [13] 13.2 µM | [14] 3.72 µM | [5] 5.26 µM | [7] 0.833 µM | [16] 18.7 µM | [17] 18.7 µM | [8] 2.96 µM | [9] 1.87 µM

C[C@@H](NC(=O)c1ncnc(N)c1Cl)c1ncc(C(=O)Nc2cc(C(F)(F)F)c(Cl)cn2)s1
active: [1] 2.96 µM | [2] 5.26 µM | [3] 13.2 µM | [4] 18.7 µM | [13] 16.6 µM | [10] 2.96 µM | [11] 16.6 µM

C[C@@H]1C[C@H]2[C@@H]3CCC4=CC(=O)C=C[C@]4(C)[C@@]3(F)[C@@H](O)C[C@]2(C)[C@@]1(O)C(=O)CO
active: [1] 0.0418 µM | [14] 0.0526 µM | [15] 0.418 µM | [11] 0.0264 µM
not listed: [2] | [5] | [7] | [8] | [16] | [17]
inactive: all other assays above

c1cc(OCCN2CCCCC2)cc(-c2n[nH]c3ccc(-c4ncn[nH]4)cc23)c1
active: [2] 14.8 µM | [3] 18.7 µM | [12] 6.62 µM | [4] 11.8 µM | [14] 14.8 µM | [19] 18.7 µM | [7] 3.72 µM | [9] 8.33 µM | [11] 23.5 µM

Cc1cc(C(C)Nc2ccccc2)c2nc(N3CCOCC3)cc(=O)n2c1 (centres undefined)
active: [2] 1.48 µM | [3] 14.8 µM | [12] 18.7 µM | [14] 4.18 µM | [6] 16.6 µM | [11] 0.332 µM
inactive: [4] | [17] | [8] | [10]

O=C(O)c1ccc(O)c2ncc(N3CCOCC3)cc12
active: [3] 18.7 µM | [18] 20.9 µM | [14] 18.7 µM | [19] 23.5 µM | [9] 18.7 µM | [11] 23.5 µM
inactive: [2] | [12] | [16] | [10]

O=C(O)C1=CO[C@@H](O[C@@H]2O[C@H](CO)[C@H](O)[C@H](O)[C@H]2O)[C@@H]2C(CO)=CC[C@H]12
active: [6] 0.0743 µM | [11] 16.6 µM
inactive: [1] | [3] | [13] | [14] | [19] | [8] | [10]
